PostGolgi ctrl: growth of the yeast control strain, post-Golgi counter-screen | inhibition, % at 10 µM | efflux-deficient yeast background strain, growth absorbance A615, 16 h | actives 5% (n = 98,000) | AID 738
PostGolgi yeast: growth inhibition of a yeast mutant, post-Golgi transport screen; post-Golgi transport phenotypic cell assay; inhibition, % at 10 µM; actives 0.9% (n = 98,000); AID 739;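 also: yeast cells grown in 1536-well plates; yeast grown about 18 h at 30C before absorbance read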
CYP2C19 activ: activators of human cytochrome P450 2C19. P33261. recombinant CYP2C19, luciferin-H EGE luminescence; stronger effect = higher value; 0 = fully inhibited enzyme, 1 = untreated enzyme. activation factor at 5 µM. 96,000 tested, under 10 active. AID 1025;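 active = activation factor of at least 2 at 5 µM in the primary screen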
Target sequence (P33261 whole entry, looked up): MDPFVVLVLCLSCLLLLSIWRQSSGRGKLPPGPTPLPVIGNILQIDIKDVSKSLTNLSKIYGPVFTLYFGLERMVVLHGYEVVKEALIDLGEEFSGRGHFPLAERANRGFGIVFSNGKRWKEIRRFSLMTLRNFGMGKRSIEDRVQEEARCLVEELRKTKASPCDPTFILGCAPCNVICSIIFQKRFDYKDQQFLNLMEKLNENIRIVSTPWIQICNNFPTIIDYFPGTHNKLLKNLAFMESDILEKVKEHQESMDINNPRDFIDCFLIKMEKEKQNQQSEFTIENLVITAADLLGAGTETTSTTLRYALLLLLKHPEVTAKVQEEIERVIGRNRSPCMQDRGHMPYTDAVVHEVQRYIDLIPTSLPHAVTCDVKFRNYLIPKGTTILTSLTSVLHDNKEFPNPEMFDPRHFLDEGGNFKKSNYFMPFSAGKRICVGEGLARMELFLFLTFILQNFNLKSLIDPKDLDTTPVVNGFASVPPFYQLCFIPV
CYP2C9 inhib: blocks human cytochrome P450 2C9; P11712; CYP2C9 Supersomes, luciferin-H conversion, luminescence; inhibition, % at 5 µM; actives 20% (n = 96,000);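 active = blocking of liver enzyme CYP2C9 beyond about 50% at 5 µM, limit read from the data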
CYP2C19 inh: human CYP2C19 inhibition | CYP2C19 Supersomes, luciferin-H EGE luminescence, 30 min | inhibition, % at 5 µM | actives 21% (n = 96,000) | AID 778;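 active = CYP2C19 inhibition above a set limit at 5 µM in the primary screen, cut at about 50% in these data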
CYP2C9 activ: increases human cytochrome P450 2C9 activity; AID 1024; actives 1.4% (n = 96,000); activation factor at 5 µM; recombinant CYP2C9, luciferin-H conversion, luminescence; stronger effect = higher value; factor 1 = untreated enzyme, 0 = blocked; P11712;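 active = activation factor of 2 or more for CYP2C9 at a 5 µM dose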
Large screens that a line does not name were inactive. Rows were chosen to be rich in hits. Some 32% of all compounds tested hit in one or more screens of this group. Rule as the data show it, unless noted: active = inhibition above about 30%; inactive = the rest.

CCOc1ccc(N(CC(=O)Nc2ccccc2C(=O)NCc2ccco2)S(C)(=O)=O)cc1	CYP2C9 inhib 70
O=C(NC12CC3CC(CC(C3)C1)C2)c1cc2nc(-c3ccco3)cc(C(F)(F)F)n2n1	none
COC(=O)c1ccccc1NC(=O)CN1C(=O)C2CCCN2c2ncc(Cl)cc21 (configuration not stated)	CYP2C9 inhib 67
Cn1cnnc1SCC(=O)N1CCc2ccccc21	none
O=C1/C(=C/c2ccc(N3CCOCC3)o2)SC(=Nc2ccccc2)N1CCc1c[nH]c2ccccc12	CYP2C9 inhib 63.1
Cc1nnc(NC(=O)C2CCN(c3cnccn3)CC2)s1	none
C=CCSc1nc(N)c(C#N)c(-c2ccc(C)cc2)c1C#N	CYP2C9 inhib 63
Clc1ccccc1-c1ccc(CN2CCN(c3ccccc3)CC2)o1	CYP2C9 inhib 64.4, CYP2C19 inh 74.3
O=C1c2ccccc2C(=O)N1OCc1ccc(Cl)cc1	CYP2C19 inh 64
Cc1ccc(C(c2nnnn2C2CCCCC2)N(C)C2CCCCC2)cc1 (configuration not stated)	none
Cc1ccc(-c2nnc3ccc(SCC(=O)Nc4cc(C)on4)nn23)cc1	CYP2C9 inhib 50
CCN(CC)C(=O)CN1C(=O)COCC1=O	none
c1ccc(Oc2cccc(OCCCCSc3ncccn3)c2)cc1	CYP2C9 inhib 51.2
O=C(CN1CCN(S(=O)(=O)c2ccc(Br)cc2)CC1)Nc1ccc(F)cc1	none
O=S(=O)(Nc1ccc(F)cc1)N1CCCCCC1	CYP2C9 inhib 67, CYP2C19 inh 99
COc1ccccc1OCC(=O)Nc1oc(-c2ccccc2)c(-c2ccccc2)c1C#N	CYP2C9 inhib 85
Cc1ccc2nc(NC(=O)COC(=O)c3ccco3)sc2c1	none
COc1ccc2c(C(=O)CN3CCN(c4ccccc4)CC3)c[nH]c2c1	none
CCC(Oc1ccccc1)C(=O)Nc1ccc(-c2nnc(-c3ccco3)o2)cc1 (configuration not stated)	CYP2C9 inhib 97.4, CYP2C19 inh 90.4
Cc1cc(C)nc(N(C#N)CN2C(=O)c3ccccc3C2=O)n1	CYP2C9 activ 2.8
Cc1ccc(-n2ncc3c(=O)[nH]c(SCC(=O)N4CCC(C)CC4)nc32)cc1C	none
CCCCC(O)(CCN1CCOCC1)c1ccc(Cl)cc1 (configuration not stated)	none
C=CCSc1nnc(NC(=O)COc2ccc3ccccc3c2)s1	none
CCOC(=O)C1CCN(C(=O)CN(C)S(=O)(=O)c2cc(C)ccc2OC)CC1	CYP2C9 inhib 54
CCOC(=O)N1CCN(C(=O)CSCC(=O)N=c2sc3ccccc3n2C)CC1	none
Cc1ccc(C(=O)NNC(=S)Nc2cccc(Cl)c2Cl)cc1[N+](=O)[O-]	CYP2C9 inhib 76 (no result: PostGolgi yeast)
O=C(CN1C(=O)NC2(CCCCCC2)C1=O)Nc1ccc(S(=O)(=O)N2CCOCC2)cc1	none
CCC(=O)N(Cc1cc(=O)[nH]c2ccccc12)c1cccc(C)c1	none
Cc1ccc(NC(=O)C2C3/C=C\CCCCC32)cc1C (configuration not stated)	none
Nc1c(N(C(=O)Nc2ccc(Cl)c(Cl)c2)C2CCCC2)c(=O)[nH]c(=O)n1Cc1ccccc1	none
Cc1c(C(=O)O)nn(-c2ccccc2)c(=O)c1C#N	none
CCOc1ccc(C(=O)CCC(=O)O)cc1	none
CCn1c(SCC(=O)Nc2sc3c(c2C#N)CCC(C(C)(C)C)C3)nnc1-c1ccco1 (configuration not stated)	none
COc1ccc(NC(=O)c2ccco2)cc1NC(=O)c1ccco1	none
S=c1[nH]nc(C2CCCCC2)n1/N=C/C=C/c1ccccc1	PostGolgi ctrl 30.5
O=C(NC(=S)Nc1ccc(N2CCOCC2)c(Cl)c1)C(c1ccccc1)c1ccccc1	CYP2C9 inhib 76
CCCCOc1ccc(-c2ncc(C(=O)O)c(C)n2)cc1	PostGolgi yeast 44
CNCc1ccccc1Sc1ccc(OC)cc1	CYP2C19 inh 65
CC(=O)N1CCc2cc(S(=O)(=O)NC(CC(C)C)C(=O)Nc3ccc4c(c3)OCCO4)ccc21 (configuration not stated)	CYP2C9 inhib 58.7
Cn1cc(C(CC(=O)O)C(=O)O)c2ccccc21 (configuration not stated)	none
O=C(N/N=C/c1ccc2c(c1)OCO2)/C(=C/c1ccc2c(c1)OCO2)NC(=O)c1ccccc1	none
c1cc2c(cc1Oc1nc(N3CCOCC3)nc(N3CCOCC3)n1)OCO2	none

Source: PubChem
